We go through 8 molecules from PubChem BioAssay.

Experiment [1] can be described thus: small-molecule microarray binders of probe aNog, primary screen, biochemical, biotinylated probe, 635/667 nm fluorescence (AID 1115).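 Also: probe is biotinylated aNog protein used at 0.15 µg/mL for 1 h at 4 C; z-score combines 667 nm fluorescence of each spot with its signal to noise.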 The settings on record: higher = more signal.
Experiment [2] addresses Torsin-1A-interacting protein 1 (Homo sapiens) (UniProt Q5JTV8). Description: LAP1 binders from COS7 cell lysate, primary screen, small-molecule microarray, 635/667 nm fluorescence (AID 1116). To be noted: COS7-hLAP1 lysate binding, 635 nm fluorescence, higher = more signal.
The next experiment deals with Albumin (Bos taurus) (UniProt P02769). Description: bovine serum albumin binders on microarray, profiling panel, artefact control for SMM control protein annotation, biochemical, small-molecule microarray, Alexa647 label, 635/667 nm fluorescence (AID 1118).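 Also: score merges 667 nm emission intensity and signal-to-noise per printed compound spot.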 The settings on record: BSA-A647 binding, fluorescence 635 nm, higher = more signal.
Chain of Albumin (Bos taurus) (P02769 whole entry, looked up): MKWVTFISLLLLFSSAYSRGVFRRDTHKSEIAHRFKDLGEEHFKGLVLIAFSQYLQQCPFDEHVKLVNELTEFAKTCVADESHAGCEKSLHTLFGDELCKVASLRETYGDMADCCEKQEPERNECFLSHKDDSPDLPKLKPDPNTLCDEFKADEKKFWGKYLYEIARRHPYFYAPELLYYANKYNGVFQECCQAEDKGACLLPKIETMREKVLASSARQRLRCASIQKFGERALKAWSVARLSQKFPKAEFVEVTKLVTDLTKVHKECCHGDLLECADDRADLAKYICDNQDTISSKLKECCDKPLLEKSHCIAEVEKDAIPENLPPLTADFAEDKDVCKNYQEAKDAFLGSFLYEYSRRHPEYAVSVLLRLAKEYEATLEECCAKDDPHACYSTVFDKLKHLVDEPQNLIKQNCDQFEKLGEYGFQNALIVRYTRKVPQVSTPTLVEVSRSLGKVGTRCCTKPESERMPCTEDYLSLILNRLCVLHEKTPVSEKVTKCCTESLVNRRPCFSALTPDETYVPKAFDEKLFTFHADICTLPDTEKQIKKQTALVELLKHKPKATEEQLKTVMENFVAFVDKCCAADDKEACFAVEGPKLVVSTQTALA
A short description of experiment [3]: small-molecule microarray binders of probe aXIP, primary screen, biochemical, NeuroSMM set, 635/667 nm fluorescence (AID 1119).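 Also: probe is the protein aXip251-270 applied at 1 µg/mL to compound-printed slides; binding of probe to printed compounds measured as 667 nm fluorescence plus signal to noise.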 The settings on record: higher = more signal, called active from +8 up or from −8 down.
Experiment [4] can be described thus: small-molecule binders of probe aNOTCH3, primary screen, biochemical, small-molecule microarray, 635/667 nm fluorescence (AID 1120).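 Also: probe is a biotin-tagged antibody raised against NOTCH3 rather than NOTCH3 protein; score merges spot fluorescence near 667 nm with spot signal to noise.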 The settings on record: higher = more signal.
Experiment [5] in a line: small-molecule binders of probe aNOTCH2, primary screen, biochemical, small-molecule microarray, 635/667 nm fluorescence (AID 1121).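 Also: score merges feature fluorescence read at 667 nm with its signal to noise.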 To be noted: higher = more signal.
In experiment [6] the target is Carbonic anhydrase 2 (Homo sapiens) (UniProt P00918). The experiment is described as follows: CAII small-molecule binders, profiling panel, biochemical, small-molecule microarray, Alexa647-labelled CAII (AID 1122). To be noted: CAII-A647 binding fluorescence, higher = more signal.
Experiment [7] is described as follows: COS7 lysate on small-molecule microarray, probe aHis, 635 nm (AID 1123).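 Also: z-score combines 667nm fluorescence intensity with signal-to-noise per printed compound spot.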 The settings on record: COS7 cell lysate, fluorescence, higher = more signal.
Experiment [8] can be described thus: compound binding in COS7 lysate, probe aLAP1, primary screen, cell lysate, small-molecule microarray (AID 1124).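 Also: lysate comes from COS7 cells expressing LAP1 and is applied at 0.3 µg/mL; score merges spot fluorescence near 667 nm with signal-to-noise over triplicate slides.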 The settings on record: probe aLAP1, fluorescence, higher = more signal.
For another experiment, the system named is Sam68 (KHDRBS1). The experiment is described as follows: Sam68 small-molecule binders, primary screen, biochemical, small-molecule microarray, 635 nm fluorescence (AID 1125).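 Also: score merges 667 nm channel intensity with signal to noise over triplicate slides.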 The settings on record: small-molecule microarray binding, higher = more signal.
For experiment [9], the system named is Chordin-like protein 2 (CHRDL2). The experiment is described as follows: CHRDL2 small-molecule binders, primary screen, biochemical, small-molecule microarray, 635 nm fluorescence (AID 1126).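 Also: printed compound slides probed with Chrdl2 protein at 4 µg/mL for 1 h at 4 C; score merges 667 nm emission intensity with signal to noise over three replicate slides.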 The settings on record: small-molecule microarray binding, fluorescence 635 nm; higher = more signal.
Experiment [10] addresses Concanavalin-A (Canavalia ensiformis) (UniProt P02866). The experiment is described as follows: ConA small-molecule binders, primary screen, artefact control for SMM control protein annotation, biochemical, small-molecule microarray, Alexa647 label, 635 nm (AID 1127).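 Also: z combines 667 nm emission intensity with signal-to-noise across three replicate slides.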 To be noted: ConA-A647 binding fluorescence, higher = more signal.
Experiment [11] can be described thus: anti-His antibody binders, primary screen, artefact control for SMM control protein annotation, biochemical, small-molecule microarray, 635 nm fluorescence (AID 1128).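 Also: score merges feature fluorescence with signal-to-noise for each printed compound spot.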 The settings on record: anti-His Alexa647 antibody binding, higher = more signal.
Experiment [12] has as its system Human papillomavirus type 1a E7 protein (residues 1-88). Description: HPV1a E7 small-molecule binders, primary screen, biochemical, small-molecule microarray, residues 1-88, 635 nm (AID 1129). To be noted: small-molecule microarray binding, fluorescence 635 nm; higher = more signal.
The target of experiment [13] is Focal adhesion kinase 1 (Homo sapiens) (UniProt Q05397). Description: small-molecule microarray binders of FAK, primary screen, biochemical, 635/667 nm fluorescence, BSA, DTT (AID 1130).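 Also: composite of spot emission at 667 nm and signal to noise over triplicate slides.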 The settings on record: PTK2 binding, 635 nm fluorescence, higher = more signal.
Chain of Focal adhesion kinase 1 (Homo sapiens) (Q05397 whole entry, looked up): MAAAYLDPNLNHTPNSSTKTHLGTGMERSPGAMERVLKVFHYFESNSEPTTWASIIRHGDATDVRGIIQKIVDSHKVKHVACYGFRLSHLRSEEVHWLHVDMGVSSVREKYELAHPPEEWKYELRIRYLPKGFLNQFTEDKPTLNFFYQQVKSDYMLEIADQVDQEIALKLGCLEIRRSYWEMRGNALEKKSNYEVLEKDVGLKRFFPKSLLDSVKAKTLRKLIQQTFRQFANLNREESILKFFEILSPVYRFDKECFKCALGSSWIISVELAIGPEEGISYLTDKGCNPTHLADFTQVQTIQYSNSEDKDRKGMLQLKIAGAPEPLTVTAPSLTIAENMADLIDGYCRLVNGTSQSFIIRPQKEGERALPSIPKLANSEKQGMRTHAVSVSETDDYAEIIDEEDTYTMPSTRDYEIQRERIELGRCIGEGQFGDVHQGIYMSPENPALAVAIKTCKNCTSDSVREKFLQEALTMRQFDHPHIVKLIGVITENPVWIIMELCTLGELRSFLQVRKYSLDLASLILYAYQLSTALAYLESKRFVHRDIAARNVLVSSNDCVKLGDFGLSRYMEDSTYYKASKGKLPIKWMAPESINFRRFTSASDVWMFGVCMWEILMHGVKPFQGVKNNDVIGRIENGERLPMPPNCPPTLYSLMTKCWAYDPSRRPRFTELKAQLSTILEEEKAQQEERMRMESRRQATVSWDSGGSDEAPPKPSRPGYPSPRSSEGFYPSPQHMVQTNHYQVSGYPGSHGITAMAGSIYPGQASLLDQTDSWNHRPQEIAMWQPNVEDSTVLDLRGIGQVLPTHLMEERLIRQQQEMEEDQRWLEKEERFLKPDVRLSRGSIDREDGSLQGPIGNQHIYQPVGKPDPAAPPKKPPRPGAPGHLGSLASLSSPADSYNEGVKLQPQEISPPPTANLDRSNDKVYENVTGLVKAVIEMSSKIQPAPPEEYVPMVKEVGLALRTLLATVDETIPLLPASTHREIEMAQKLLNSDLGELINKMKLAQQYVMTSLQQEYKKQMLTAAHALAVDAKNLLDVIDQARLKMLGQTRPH
Experiment [14] has as its system Fibrinogen (Alexa647-labelled). The experiment is described as follows: fibrinogen binders on compound microarrays, profiling panel, artefact control for SMM control-protein annotation, biochemical, small-molecule microarray, 635/667 nm fluorescence (AID 1131).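 Also: z-score merges 667 nm fluorescence with per-spot signal-to-noise over triplicate slides.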 To be noted: fibrinogen-A647 binding fluorescence, higher = more signal.
The target in experiment [15] is Follistatin (Homo sapiens) (UniProt P19883). Description: follistatin binders on small-molecule microarrays, primary screen, biochemical, small-molecule microarray, 635/667 nm fluorescence (AID 1132). To be noted: FST binding, 635 nm fluorescence, higher = more signal.
Chain of Follistatin (Homo sapiens) (P19883 whole entry, looked up): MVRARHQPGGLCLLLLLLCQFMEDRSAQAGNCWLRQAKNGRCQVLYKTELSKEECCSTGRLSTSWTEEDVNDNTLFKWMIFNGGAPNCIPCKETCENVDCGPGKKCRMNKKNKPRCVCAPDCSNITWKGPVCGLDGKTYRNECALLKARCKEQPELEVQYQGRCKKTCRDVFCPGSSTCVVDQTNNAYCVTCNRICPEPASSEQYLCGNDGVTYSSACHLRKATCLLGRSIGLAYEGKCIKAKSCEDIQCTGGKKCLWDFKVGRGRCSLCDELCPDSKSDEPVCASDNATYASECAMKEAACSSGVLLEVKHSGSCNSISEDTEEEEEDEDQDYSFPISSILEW
In experiment [16] the target is Fibroblast growth factor 2 (Homo sapiens) (UniProt P09038). The experiment is described as follows: FGF2 binders on small-molecule microarrays, primary screen, biochemical, small-molecule microarray, 635/667 nm fluorescence (AID 1133). To be noted: small-molecule microarray binding, FGF2, fluorescence 635/667; higher = more signal.
Chain of Fibroblast growth factor 2 (Homo sapiens) (P09038 whole entry, looked up): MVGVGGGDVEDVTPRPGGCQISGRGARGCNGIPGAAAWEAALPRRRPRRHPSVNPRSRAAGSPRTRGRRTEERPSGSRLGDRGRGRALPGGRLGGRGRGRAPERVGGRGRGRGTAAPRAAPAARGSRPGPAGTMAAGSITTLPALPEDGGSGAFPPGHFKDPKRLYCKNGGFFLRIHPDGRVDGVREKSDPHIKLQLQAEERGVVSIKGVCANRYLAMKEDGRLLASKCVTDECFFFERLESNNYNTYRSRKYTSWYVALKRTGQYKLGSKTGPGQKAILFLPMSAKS
The nature of experiment [17]: mitochondrial membrane potential change in A549 cells, profiling panel, cell-based, JC-1 fluorescence, basal, 24 h, 100 nL (AID 1138).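 Also: A549 lung adenocarcinoma cells under basal conditions with no added stimulus; test concentration not given here.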 To be noted: higher = more signal.
Another experiment deals with Lefty1. Description: Lefty1 binders on small-molecule microarrays, primary screen, biochemical, small-molecule microarray, 635/667 nm fluorescence (AID 1139). To be noted: small-molecule microarray binding, fluorescence 635/667; higher = more signal.

Each structure is given as a SMILES string. The source made the active and inactive calls.

Chain of Torsin-1A-interacting protein 1 (Homo sapiens) (Q5JTV8 whole entry, looked up): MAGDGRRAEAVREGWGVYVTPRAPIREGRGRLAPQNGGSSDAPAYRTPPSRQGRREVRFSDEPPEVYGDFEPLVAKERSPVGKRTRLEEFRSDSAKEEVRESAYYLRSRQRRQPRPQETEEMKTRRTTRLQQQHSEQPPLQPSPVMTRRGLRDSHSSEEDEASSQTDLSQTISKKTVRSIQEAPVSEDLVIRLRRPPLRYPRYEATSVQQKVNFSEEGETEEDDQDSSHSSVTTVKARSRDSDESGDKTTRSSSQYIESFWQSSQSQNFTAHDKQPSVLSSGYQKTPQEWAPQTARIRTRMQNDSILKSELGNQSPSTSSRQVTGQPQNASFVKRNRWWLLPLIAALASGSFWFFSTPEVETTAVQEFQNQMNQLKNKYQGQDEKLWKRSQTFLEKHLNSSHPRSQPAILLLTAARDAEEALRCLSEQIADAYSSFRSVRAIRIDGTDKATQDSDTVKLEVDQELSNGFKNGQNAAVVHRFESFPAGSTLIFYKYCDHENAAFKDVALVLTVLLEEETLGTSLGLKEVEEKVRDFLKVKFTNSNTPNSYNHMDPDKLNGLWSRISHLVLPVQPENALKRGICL
Chain of Concanavalin-A (Canavalia ensiformis) (P02866 whole entry, looked up): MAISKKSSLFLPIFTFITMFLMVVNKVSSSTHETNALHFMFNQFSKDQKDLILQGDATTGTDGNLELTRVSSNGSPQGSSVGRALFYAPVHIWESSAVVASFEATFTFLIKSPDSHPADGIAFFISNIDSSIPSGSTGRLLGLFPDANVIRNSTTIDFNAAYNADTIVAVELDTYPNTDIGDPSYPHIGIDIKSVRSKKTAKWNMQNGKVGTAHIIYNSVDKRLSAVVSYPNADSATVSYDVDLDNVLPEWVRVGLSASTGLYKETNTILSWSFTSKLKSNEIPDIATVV

Take `O=C(NCC(F)(F)F)[C@@H]1c2ccccc2C(=O)N(C2Cc3ccccc3C2)[C@H]1c1ccc(CO)cc1`: the composite z-score was 0.109 in [1]; 0.179 in experiment [2]; 0.0975 in the experiment with Albumin (Bos taurus); -0.0362 in [4]; -0.0907 in [5]; 0.414 in experiment [6]. Further, the composite z-score in experiment [7] was -0.0023; in experiment [8], 0.386; with Sam68 (KHDRBS1) it was -0.945; in experiment [9], -1.3; in experiment [10], -1; in [11], -1.02. In addition, the composite z-score in experiment [12] was -0.801; in [13] it was -0.26; in experiment [14] it was -1.58; in [15] it was -0.871; in experiment [16], -0.485; in the experiment on Lefty1, -1.25. Besides, the composite Z-score in [3] was -1.34 (inactive). Also, the z-score in experiment [17] is 2.62.

Regarding `CO[C@H]1O[C@H](CO)[C@@H](OC(=O)Nc2ccccc2)[C@H](OC(=O)Nc2ccccc2-c2ccccc2)[C@@H]1OC(=O)Nc1ccccc1-c1ccccc1`, the composite z-score was 1.59 in experiment [1]; 1.1 in experiment [2]; 0.903 with Albumin (Bos taurus); 0.224 in experiment [4]; -0.094 in experiment [5]; 0.419 in experiment [6]. The composite z-score was 1.9 in [7]; 0.381 in [8]; 1.3 with Sam68 (KHDRBS1); -0.138 in [9]; 1.19 in [10]; 2.82 in [11]. For the same molecule, the composite z-score in experiment [12] came to 1.22; in experiment [13], 1.11; in experiment [14], 0.976; in [15], 1.07; in experiment [16], 0.478; with Lefty1, 0.36. Further, in experiment [3], the composite Z-score was -0.0038 (inactive). This molecule also returned a z-score in experiment [17] of 0.458.

Take `CC(C)C(CO)N1C(=O)[C@@H]2C3C(=O)OCCC/C=C\[C@H]3OC23C=CCN(C(C)C)C(=O)[C@@H]13` (stereo not given in full): the composite z-score in experiment [1] was 0.0599; in [2], 1.69; with Albumin (Bos taurus), -1.36; in [4], -0.214; in experiment [5] it was -0.168; in experiment [6], 0.865. For the same molecule, the composite z-score was 1.37 in experiment [7]; 1.95 in experiment [8]; 0.879 in the experiment with Sam68 (KHDRBS1); -1.5 in [9]; -0.341 in experiment [10]; -1.74 in [11]. For the same molecule, the composite z-score in experiment [12] is -0.809; in experiment [13] it was 0.0086; in [14] it was -0.935; in experiment [15], -1.05; in experiment [16], -0.993; in the experiment with Lefty1, -0.278. Besides, the composite Z-score in experiment [3] was 1.77 (inactive). For the same molecule, in experiment [17], the z-score came to 0.743.

Turning to `COC(=O)C(CC#Cc1ccc2c(c1)[C@]1(C(=O)N2)[C@H](C(N)=O)[C@H]2C(=O)O[C@H](c3ccccc3)[C@H](c3ccccc3)N2[C@@H]1c1ccc(O)cc1)C(=O)OC`, the composite z-score in experiment [1] was -0.446; in experiment [2], 0.659; with Albumin (Bos taurus), 0.201; in experiment [4] it was 0.122; in experiment [5] it was 0.0286; in [6] it was 0.803. The composite z-score in experiment [7] is 1.15; in [8], 0.478; in the experiment on Sam68 (KHDRBS1) it was -0.942; in experiment [9], -1.33; in experiment [10], -1.92; in experiment [11], 0.62. In addition, the composite z-score in experiment [12] is -0.328; in experiment [13] it was 0.418; in experiment [14], -1.59; in [15] it was -0.919; in experiment [16] it was -0.292; in the experiment on Lefty1, -0.861. Moreover, the composite Z-score in experiment [3] was 0.0742 (inactive). In experiment [17], this molecule yielded a z-score of -1.07.

Turning to `CC(C)C(=C=CC[C@H](O)c1ccc(OCCO)cc1)C[C@H](O)COCc1ccccc1`, the composite z-score was 0.217 in [1]; 0.833 in experiment [2]; 0.394 in the experiment with Albumin (Bos taurus); 0.0522 in experiment [4]; -0.179 in experiment [5]; 0.508 in experiment [6]. Moreover, the composite z-score in [7] turned out to be 1.43; in experiment [8], 1.04; with Sam68 (KHDRBS1) it was 1.3; in experiment [9] it was 0.433; in [10], 0.673; in experiment [11], 1.73. In addition, the composite z-score in experiment [12] is 1.18; in experiment [13] it was -0.0245; in [14], 0.749; in experiment [15] it was 1.31; in experiment [16] it was 1.03; in the experiment with Lefty1, 0.795. Further, in [3], the composite Z-score is 0.813 (inactive). The same molecule registered a z-score in experiment [17] of 2.47.

`COCCCN1C(=O)[C@@]2(Cc3ccccc31)c1ccccc1C(=O)N(Cc1ccccc1Cl)[C@H]2c1ccc(CO)cc1`: the composite z-score is 0.206 in experiment [1]; 0.167 in [2]; -0.538 in the experiment with Albumin (Bos taurus); -0.126 in [4]; -0.162 in experiment [5]; 0.106 in experiment [6]. For the same molecule, the composite z-score was -0.0024 in experiment [7]; 0.179 in experiment [8]; 0.0462 in the experiment with Sam68 (KHDRBS1); -0.272 in experiment [9]; 0.0915 in [10]; -1.15 in experiment [11]. The composite z-score is -1.53 in experiment [12]; -0.557 in [13]; -0.358 in experiment [14]; -0.45 in [15]; -0.0761 in experiment [16]; -0.348 in the experiment with Lefty1. For the same molecule, in [3], the composite Z-score was -0.17 (inactive). Moreover, the z-score in experiment [17] came to 0.83.

With `C=CCC(OC(C)=O)[C@@H]1[C@@H](N(Cc2cccc3ccccc23)C(=O)Cc2ccc(OC)cc2)c2cc(OCCCO)ccc2N1C(=O)Cc1ccc(OC)cc1` (stereo not given in full), the composite z-score in [1] is 0.277; in experiment [2], -0.0539; in the experiment with Albumin (Bos taurus), 0.73; in experiment [4], -0.0373; in experiment [5] it was -0.104; in [6], 0.207. For the same molecule, the composite z-score in experiment [7] was 0.624; in experiment [8] it was 0.163; in the experiment on Sam68 (KHDRBS1), 0.0025; in [9] it was 0.0487; in experiment [10], -0.532; in experiment [11], -0.28. In addition, the composite z-score in [12] was -0.418; in experiment [13] it was -0.238; in experiment [14] it was 0.849; in experiment [15] it was 0.148; in [16], -0.0722; in the experiment with Lefty1, -0.392. Further, the composite Z-score in experiment [3] is -0.199 (inactive). In addition, the z-score in experiment [17] came to 0.537.

Turning to `COCCOC(=O)N1C(=O)[C@@]2(c3cc(C#CC4(O)CCCCCC4)ccc31)[C@H](c1ccc(O)cc1)N1[C@H](c3ccccc3)[C@H](c3ccccc3)OC(=O)[C@H]1[C@@H]2C(N)=O`, the composite z-score is 0.725 in experiment [1]; 0.852 in [2]; 0.93 in the experiment with Albumin (Bos taurus); 0.0196 in [4]; -0.044 in [5]; 0.704 in [6]. Also, the composite z-score is 1.81 in [7]; 1.34 in [8]; 1.33 with Sam68 (KHDRBS1); -0.485 in [9]; 0.641 in experiment [10]; 1.53 in [11]. Besides, the composite z-score in experiment [12] is 0.745; in experiment [13], 1.36; in experiment [14], -0.173; in experiment [15] it was 0.419; in experiment [16] it was 0.308; in the experiment with Lefty1 it was 0.462. Also, the composite Z-score in experiment [3] was -0.108 (inactive). This molecule also came in with a z-score in [17] of 0.446.
